The nature of test [1]: NCI Yeast Anticancer Drug Screen. Data for the rad50 strain (AID 155).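 Note: 0% = growth of vehicle-only cultures of the same strain.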 To be noted: S. cerevisiae rad50 strain growth inhibition, active compounds read high. Summed up: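 Compounds were tested on a yeast strain with an engineered DNA damage repair alteration; the reported value is growth inhibition normalised to vehicle treatment.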
A short description of test [2]: NCI Yeast Anticancer Drug Screen. Data for the mec2-1 strain (AID 157). As to conditions: S. cerevisiae mec2-1 strain, active compounds read high. Summed up: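 Using mec2-1 yeast: add compound, measure growth, express inhibition versus vehicle-treated cultures.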
A short description of test [3]: NCI Yeast Anticancer Drug Screen. Data for the sgs1 mgt1 strain (AID 161).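 Note: 0% = growth of cultures given vehicle only.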 As to conditions: S. cerevisiae sgs1 mgt1 strain, active compounds read high. Summed up:
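Compounds are added to genetically altered yeast, and growth is compared with cultures given vehicle alone to give percent inhibition.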

Test [4] can be described thus: NCI Yeast Anticancer Drug Screen. Data for the cln2 rad14 strain (AID 165).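 Note: 0% = growth equal to vehicle treated cultures.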 To be noted: S. cerevisiae cln2 rad14 strain, active compounds read high. Summed up:
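Yeast strain cln2 rad14, bearing defects in cell cycle control and DNA repair, serves as the test system; values reflect growth inhibition compared with vehicle.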

Test [5] in a line: NCI Yeast Anticancer Drug Screen. Data for the bub3 strain (AID 167). As to conditions: S. cerevisiae bub3 mutant strain, active compounds read high. Summed up:
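Growth of a checkpoint-deficient yeast mutant is measured after compound exposure. Values represent inhibition relative to vehicle.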

The nature of test [6]: NCI Yeast Anticancer Drug Screen. Data for the mlh1 rad18 strain (AID 175). As to conditions: S. cerevisiae mlh1 rad18 strain growth inhibition, active compounds read high. Summed up:
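Steps: expose repair-defective yeast to compound; measure growth; express inhibition against vehicle-treated controls.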

The mark [7] stands for this setting: at 5.0 µM (retest, dose inferred, filed as 0.5).
Setting [8] is: at 50.0 µM (retest, dose inferred, filed as 5.0).

The panel holds about 79,000 compounds, 15% with a hit somewhere; the sample as a whole holds those more often. Values without a mark were called inactive. Activity calls are given as the source filed them. Cut-off read from the data, not from the text of the source: active = growth inhibition above about 70%; inactive = the rest.

For `COc1ccc(/C=N/NS(=O)(=O)c2ccccc2)cc1`, the growth inhibition in test [1] (setting [7]) is 0%; in test [1] (setting [8]), -2%; in test [1] (at 50.0 µM), 99.1% (active); in test [2] (setting [7]), -2%; in test [2] (setting [8]), 4%; in test [2] (at 50.0 µM), 99.3% (active). Besides, the growth inhibition in test [3] (setting [7]) is 0%; in test [3] (setting [8]) it was 3%; in test [3] (at 50.0 µM), 99% (active); in test [4] (setting [7]) it was -10%; in test [4] (setting [8]), -7%; in test [4] (at 50.0 µM), 98% (active). Besides, the growth inhibition in test [5] (setting [7]) was 2%; in test [5] (setting [8]), 11%; in test [5] (at 50.0 µM), 99.2% (active); in test [6] (setting [7]), -2%; in test [6] (setting [8]), 7%; in test [6] (at 50.0 µM), 99% (active).
For `C=CCN1/C(=C/C=C\c2sc3ccccc3[n+]2CC=C)Sc2ccccc21`, the growth inhibition in test [1] (setting [7]) is 60%; in test [1] (setting [8]), 98% (active); in test [1] (at 50.0 µM), 91.7% (active); in test [2] (setting [7]) it was 80% (active); in test [2] (setting [8]) it was 99% (active); in test [2] (at 50.0 µM), 93.6% (active). Besides, the growth inhibition in test [3] (setting [7]) is 95% (active); in test [3] (setting [8]) it was 99% (active); in test [3] (at 50.0 µM) it was 93.7% (active); in test [4] (setting [7]), 93% (active); in test [4] (setting [8]), 99% (active); in test [4] (at 50.0 µM), 93.5% (active). Also, the growth inhibition in test [5] (setting [7]) was 98% (active); in test [5] (setting [8]) it was 99% (active); in test [5] (at 50.0 µM) it was 92.2% (active); in test [6] (setting [7]), 90% (active); in test [6] (setting [8]), 98% (active); in test [6] (at 50.0 µM), 91.8% (active).
In the case of `Cc1cc(NC(=S)SCc2ccc(F)cc2)ccc1Br`, the growth inhibition in test [1] (setting [7]) is 49%; in test [1] (setting [8]), 99% (active); in test [1] (at 50.0 µM) it was 90.7% (active); in test [2] (setting [7]), 32%; in test [2] (setting [8]), 100% (active); in test [2] (at 50.0 µM), 92.8% (active). Further, the growth inhibition is 58% in test [3] (setting [7]); 100% (active) in test [3] (setting [8]); 91.8% (active) in test [3] (at 50.0 µM); 46% in test [4] (setting [7]); 99% (active) in test [4] (setting [8]); 90.7% (active) in test [4] (at 50.0 µM). Also, the growth inhibition in test [5] (setting [7]) is 56%; in test [5] (setting [8]), 100% (active); in test [5] (at 50.0 µM), 92.3% (active); in test [6] (setting [7]), 33%; in test [6] (setting [8]) it was 98% (active); in test [6] (at 50.0 µM), 91.4% (active).
For `COc1cc2c(cc1OC)C(C)N(C)c1c-2c(OC(C)=O)cc2cc(OC)c(OC)cc12` (configuration not stated), the growth inhibition is 2% in test [1] (setting [7]); 52% in test [1] (setting [8]); 82.5% (active) in test [1] (at 50.0 µM); -4% in test [2] (setting [7]); 64% in test [2] (setting [8]); 87.4% (active) in test [2] (at 50.0 µM). For the same molecule, the growth inhibition in test [3] (setting [7]) was -4%; in test [3] (setting [8]), 67%; in test [3] (at 50.0 µM) it was 64.2%; in test [4] (setting [7]) it was -8%; in test [4] (setting [8]), 49%; in test [4] (at 50.0 µM), 19.6%. Besides, the growth inhibition in test [5] (setting [7]) was -4%; in test [5] (setting [8]) it was 72% (active); in test [5] (at 50.0 µM), 42.2%; in test [6] (setting [7]), -3%; in test [6] (setting [8]), 54%; in test [6] (at 50.0 µM) it was 70.5% (active).
For `CC(=O)O[C@H]1CC[C@@]2(C)C(CC[C@]3(C)C2CC=C2[C@@H]4CC(C)(C)CC[C@]4(C(=O)NCCN(C)C)CCC23C)C1(C)C` (some centres not stated), the growth inhibition in test [1] (setting [7]) is -3%; in test [1] (setting [8]) it was 94% (active); in test [1] (at 50.0 µM), 77% (active); in test [2] (setting [7]) it was -2%; in test [2] (setting [8]), 98% (active); in test [2] (at 50.0 µM), 95.4% (active). The growth inhibition in test [3] (setting [7]) is -2%; in test [3] (setting [8]), 98% (active); in test [3] (at 50.0 µM), 72.7% (active); in test [4] (setting [7]), -4%; in test [4] (setting [8]), 57%; in test [4] (at 50.0 µM), 5.3%. Moreover, the growth inhibition in test [5] (setting [7]) was -2%; in test [5] (setting [8]), 87% (active); in test [5] (at 50.0 µM), -21.4%; in test [6] (setting [7]) it was -2%; in test [6] (setting [8]), 93% (active); in test [6] (at 50.0 µM), 97.7% (active).
In the case of `CN1CCN=C1c1ccc(NC(=O)Nc2ccc(NC(=O)Nc3ccc(C4=NCCN4C)cc3)cc2)cc1`, the growth inhibition is -1% in test [1] (setting [7]); 80% (active) in test [1] (setting [8]); 84.8% (active) in test [1] (at 50.0 µM); -15% in test [2] (setting [7]); 85% (active) in test [2] (setting [8]); 86.5% (active) in test [2] (at 50.0 µM). Moreover, the growth inhibition was -15% in test [3] (setting [7]); 74% (active) in test [3] (setting [8]); 90% (active) in test [3] (at 50.0 µM); -10% in test [4] (setting [7]); 61% in test [4] (setting [8]); 50.8% in test [4] (at 50.0 µM). In addition, the growth inhibition is -2% in test [5] (setting [7]); 83% (active) in test [5] (setting [8]); 92% (active) in test [5] (at 50.0 µM); 1% in test [6] (setting [7]); 83% (active) in test [6] (setting [8]); 93.8% (active) in test [6] (at 50.0 µM).
On to `O=C1C2C3CCC(O3)C2C(=O)N1c1cccc2ccccc12` (configuration not stated), for which the growth inhibition in test [1] (setting [7]) was -1%; in test [1] (setting [8]), -27%; in test [1] (at 50.0 µM), -1.2%; in test [2] (setting [7]), -5%; in test [2] (setting [8]) it was -5%; in test [2] (at 50.0 µM) it was 8.15%. In addition, the growth inhibition in test [3] (setting [7]) is -3%; in test [3] (setting [8]), 1%; in test [3] (at 50.0 µM), 49%; in test [4] (setting [7]), 0%; in test [4] (setting [8]), 1%; in test [4] (at 50.0 µM), -7.35%. Further, the growth inhibition is 0% in test [5] (setting [7]); 7% in test [5] (setting [8]); -10.4% in test [5] (at 50.0 µM); 0% in test [6] (setting [7]); 5% in test [6] (setting [8]); 8.3% in test [6] (at 50.0 µM).
Turning to `CC(C)(CC#N)c1cc(CC(C)(C)c2cc(CC(C)(C)c3cc(CC(C)(C)C4(C)OCCO4)no3)no2)no1`, the growth inhibition in test [1] (setting [7]) was -2%; in test [1] (setting [8]), 2%; in test [1] (at 50.0 µM) it was 16.8%; in test [2] (setting [7]) it was -4%; in test [2] (setting [8]), -2%; in test [2] (at 50.0 µM), 2.6%. Further, the growth inhibition in test [3] (setting [7]) is -2%; in test [3] (setting [8]), 6%; in test [3] (at 50.0 µM), -17.4%; in test [4] (setting [7]), 1%; in test [4] (setting [8]) it was -4%; in test [4] (at 50.0 µM) it was 0.5%. The growth inhibition was -3% in test [5] (setting [7]); 0% in test [5] (setting [8]); -1.9% in test [5] (at 50.0 µM); -2% in test [6] (setting [7]); -8% in test [6] (setting [8]); 12.8% in test [6] (at 50.0 µM).
As for `COc1ccc2c(c1)C(Br)CCC(Br)C2=O` (configuration not stated), the growth inhibition in test [1] (setting [7]) is -20%; in test [1] (setting [8]) it was 2%; in test [1] (at 50.0 µM) it was 47.6%; in test [2] (setting [7]), -48%; in test [2] (setting [8]), -18%; in test [2] (at 50.0 µM), 56.2%. Moreover, the growth inhibition in test [3] (setting [7]) is -17%; in test [3] (setting [8]), 26%; in test [3] (at 50.0 µM) it was 80.3% (active); in test [4] (setting [7]), 13%; in test [4] (setting [8]), 39%; in test [4] (at 50.0 µM), 33.5%. In addition, the growth inhibition in test [5] (setting [7]) was -36%; in test [5] (setting [8]), 51%; in test [5] (at 50.0 µM), 88.7% (active); in test [6] (setting [7]) it was -20%; in test [6] (setting [8]), 34%; in test [6] (at 50.0 µM), 91.8% (active).
